Test results published in PubChem BioAssay AID1852 (Sanford-Burnham Center for Chemical Genomics, 2009).
Hit rate of the full screen: of about 2,500 compounds, about 1,100 (44%) were called active.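 The calls were made as follows: active = inhibition above 50% at 4 µM in the single-point screen; inactive = inhibition of 50% or less.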 So high a share suggests a set chosen from earlier hits. Some of the results follow.

test: TNF-a-driven NF-kB reporter inhibitors, primary screen, selectivity assay for NOD1/NOD2 signaling inhibitor project, cell-based, HEK293T NF-kB-Luc, luminescence (AID 1852); settings: TNF-a induced, 14 h, at 4 µM, stronger effect = higher value

Row | SMILES | inhibition
1 | Cc1cc(/C=C2\SC(=S)N(C)C2=O)c(C)n1-c1ccc(O)cc1 | 24.7% (inactive)
2 | Cc1ccc(-n2ncc(Br)c(Br)c2=O)cc1 | 105% (active)
3 | CCN(CC)S(=O)(=O)c1ccc2[nH]cc(C(=O)NCCC3=CCCCC3)c(=O)c2c1 | 38.4% (inactive)
4 | CNC1=C(N(C(C)=O)c2ccc(Br)cc2)C(=O)c2ccccc2C1=O | 98.3% (active)
5 | Cc1ccc(Cl)cc1N1CCN(C(=O)c2cc3c(=O)[nH]c4ccccc4c3n2C)CC1 | 89.7% (active)
6 | CCN(C(=O)c1cnc(N2CCN(c3ncccn3)CC2)c2ccccc12)c1cccc(Cl)c1 | 46.7% (inactive)
7 | CCN(CC)S(=O)(=O)c1ccc(C(=O)Nc2ccc(Cc3ccncc3)cc2)cc1 | 63% (active)
8 | COc1ccccc1NS(=O)(=O)c1cccc(NC(=O)c2ccc3ccccc3n2)c1 | 15.4% (inactive)
9 | COc1cc(OC)cc(-c2nnc(NC(=O)c3ccc4c(c3)OCCO4)o2)c1 | 105% (active)
10 | O=C(Oc1c(-c2ccccc2)c(=O)n2c3c(cccc13)CC2)c1ccccc1 | 75.1% (active)
11 | CCCCCCCCn1c2c(c(=N)c3ccccc31)CCC2 | 74.7% (active)
12 | COc1cccc(C(=O)Oc2c(Br)cc(Br)cc2/C=N/NC(=O)c2cc(C)[nH]n2)c1 | 71.1% (active)
13 | CCN(CC(=O)Nc1ccc([N+](=O)[O-])cc1OC)c1ccccc1 | -39% (inactive)
14 | COc1ccc(C(=O)Nc2nnc(S(=O)(=O)N(C)Cc3ccc(F)cc3)s2)cc1OC | -1% (inactive)
15 | CCn1cc([N+](=O)[O-])c(C(=O)N2N=C(c3ccc(OC)cc3OC)CC2c2ccccc2O)n1 (stereo not given) | 86.6% (active)
16 | COc1ccc(C)cc1NC(=O)c1sc2ncnc(N3CCN(c4ccccn4)CC3)c2c1C | -10% (inactive)
17 | O=C(/C(=C/c1ccc(Cl)cc1)c1nc2ccccc2[nH]1)c1ccccc1 | 107% (active)
18 | CCOC(=O)C1CCN(c2ncnc3c2cnn3-c2ccc(Cl)cc2)CC1 | 36.4% (inactive)
19 | CC(=O)c1c(C)[nH]c(C(=O)Nc2nc(-c3ccccc3)c(C)s2)c1C | -37.3% (inactive)
20 | Cc1oc2c(C)c3oc(=O)c(CCC(=O)O)c(C)c3cc2c1-c1ccccc1 | 47% (inactive)
21 | O=C(Cc1ccc(Cl)cc1)c1c[nH]c(C(=O)NCc2cccnc2)c1 | 90.1% (active)
22 | COc1ccc(/C=C/C(=O)C2CC2)cc1Cn1nc(C)c([N+](=O)[O-])c1C | 36.6% (inactive)

Row | SMILES | inhibition
23 | Cc1cc(C)cc(NC(=O)CSc2nnc(Cc3cccn3C)n2-c2ccc(F)cc2)c1 | 59.6% (active)
24 | COc1ccc(-c2csc(NC(=O)C3=NN(c4ccccc4)C(=O)CC3)n2)cc1 | -64.2% (inactive)
25 | COc1ccccc1C(=O)Nc1nc2ccccc2s1 | 65.3% (active)
26 | Cc1ccc([N+](=O)[O-])cc1N=Nc1c(-c2ccc([N+](=O)[O-])cc2)[nH]n(C(N)=S)c1=O | 80.4% (active)
27 | Cc1cc(Cl)ccc1OCC(=O)Nc1ccccc1NS(=O)(=O)c1cccs1 | 21.7% (inactive)
28 | COC(=O)Cc1[nH]n(-c2nc3ccccc3s2)c(=O)c1C(C)=Nc1ccc(OC)cc1 | 30.8% (inactive)
29 | C/C(=N\NC(=O)c1ccc(Br)cc1)C1C(=O)c2ccccc2C1=O | -12.6% (inactive)
30 | OCCCNc1ncnc2scc(-c3ccc(Cl)cc3)c12 | 78.5% (active)
31 | COc1ccc(N(C(=O)CCl)C(C(=O)NC2CCCCC2)c2cccnc2)cc1 (stereo not given) | 87.1% (active)
32 | COC(=O)c1ccc(NC(=O)c2ccccc2NS(=O)(=O)c2ccccc2)cc1 | 32.6% (inactive)
33 | O=c1nc(/C=C/c2cc([N+](=O)[O-])ccc2Cl)cc(C(F)(F)F)[nH]1 | -16.6% (inactive)
34 | COC(=O)c1ccc(NC(=O)c2nc(S(=O)(=O)Cc3cccc(C)c3)ncc2Cl)cc1 | 47.3% (inactive)
35 | CN(C)Cc1c(C(=O)N/N=C/c2cccc(OCc3c(F)cccc3Cl)c2)nnn1-c1nonc1N | 74% (active)
36 | N#Cc1c2ccc(O)cc2n2ccccc12 | 70% (active)
37 | COc1ccc2c(c1OC)C(=O)OC2Nc1nc(-c2ccccc2)cs1 (stereo not given) | 62.2% (active)
38 | O=[N+]([O-])c1ccc(/C=N/N=C/c2ccc([N+](=O)[O-])o2)o1 | 83% (active)
39 | CCc1oc2ccccc2c1C(=O)c1cc(Br)c(O)c(Br)c1 | 71.9% (active)
40 | Cn1c(=O)[nH]c(=O)c2c1nc(N1CCC(Cc3ccccc3)CC1)n2Cc1ccccc1 | 41.2% (inactive)
41 | O=C(NC(=S)N1CCN(c2ccc(Cl)cc2[N+](=O)[O-])CC1)c1cccs1 | 53.9% (active)
42 | CCS(=O)(=O)c1ncc(Cl)c(C(=O)Nc2ccc(S(=O)(=O)N(C)c3ccccc3)cc2)n1 | 88.3% (active)
43 | Cc1ccc2[nH]c3c(N4CCc5ccccc5C4)ncnc3c2c1 | 83.8% (active)
44 | O=C(NCc1ccccc1)c1sc(=S)n2c1[nH]c(=O)c1ccccc12 | 73.6% (active)

Row | SMILES | inhibition
45 | Cc1ccc(-n2[nH]c(C)c(/C=N/Nc3ccc([N+](=O)[O-])cc3[N+](=O)[O-])c2=O)cc1C | 83.2% (active)
46 | Cc1ccc(NC(=O)c2cnc(N3CCN(c4ccccn4)CC3)c3ccccc23)c(Br)c1 | 99.8% (active)
47 | COc1ccc(OC)c(CCNC(=O)c2ccc3c(=O)[nH]c4c(C(=O)NC(C)C)sc(=S)n4c3c2)c1 | 35.7% (inactive)
48 | N#C/C(=N\Nc1cccc(C(F)(F)F)c1)C(=O)c1csc(-c2cccnc2)n1 | 80.5% (active)
49 | CC(NC(=S)NC1CCCCC1)c1ccc(C(C)(C)C)cc1 (stereo not given) | 9.1% (inactive)
50 | COc1cc(OC)c(OC)cc1/C=C1\CC(C)C/C(=C\c2cc(OC)c(OC)cc2OC)C1=O (stereo not given) | 32.3% (inactive)
51 | O=C(Nc1nc2cc3c(cc2s1)OCCO3)c1ccco1 | -31% (inactive)
52 | CCOC(=O)/C=C/S(=O)(=O)c1ccc(NC(C)=O)cc1 | 64% (active)
53 | O=C(Nc1sc2c(c1C(=O)O)CCCC2)c1ccccc1Cl | 25% (inactive)
54 | O=C(NNC(=O)c1ccccc1OCc1ccccc1)c1ccccc1O | 77.9% (active)
55 | O=C(Nc1nccs1)c1sc2cc(Cl)ccc2c1Cl | 103% (active)
56 | COc1cc(/C=C/C(=O)c2ccc(C)cc2)ccc1OCC#N | 19.5% (inactive)
57 | CC(C)c1ccc(-c2csc(NC(=O)c3cccs3)c2C(=O)O)cc1 | 16.6% (inactive)
58 | CCN(CC)S(=O)(=O)c1ccc(N2CCOCC2)c(NC(=O)c2cc([N+](=O)[O-])ccc2Cl)c1 | -28.1% (inactive)
59 | Cc1c(C(=O)Nc2nonc2-c2ccc(F)cc2)oc2ccc(F)cc12 | 77.4% (active)
60 | N#C/C(=C(/O)Cc1cccc2ccccc12)c1nc2ccccc2s1 | 74.8% (active)
61 | COCCCN(C(=O)Cc1ccc(Cl)c(Cl)c1)c1c(N)n(Cc2ccccc2)c(=O)[nH]c1=O | 7.8% (inactive)
62 | CN(C)S(=O)(=O)c1ccc(-c2csc(N/N=C/c3ccco3)n2)cc1 | 99.8% (active)
63 | COc1ccc(CCN2C(=S)N(c3ccc(Cl)cc3)C(=O)C2CC(N)=O)cc1OC (stereo not given) | 17.3% (inactive)
64 | CN(C(=O)COc1ccccc1C(=O)NCCOc1ccccc1)c1ccccc1 | 17.7% (inactive)
65 | Cc1nn(-c2ccccc2)c2nc(C(Cl)(Cl)Cl)[nH]c(=O)c12 | 23.6% (inactive)
